Reference: the supplement of paper PMC6522484
± gives the standard deviation of the averaged measurements.

Assays:
DLD1 [1] = assay: cell viability (CellTiter-Glo) relative to plate median (fraction of plate median); higher = more viable cells; conditions: 5 µM; treatment time 24 h; reporter: 7TFP
Outline: (§1)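 Stable lentiviral TCF/Wnt firefly luciferase reporters (7TFP or TCF4/Wnt) were present in the colorectal cancer cell lines used. These cells received library compounds at a final 5 µM for 24 h, and parallel plates were read for firefly luciferase or CellTiterGlo luminescence. Each well was normalised to the plate median, and the value reported is the mean of two independent replicates.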

HCT116 = assay: as above; conditions: 5 µM; treatment time 24 h; reporter: TCF4/Wnt
Outline: as §1

SW480 [2] = assay: as above; conditions: 5 µM; treatment time 24 h; reporter: 7TFP
Outline: as §1

DLD1 [3] = assay: TCF/Wnt firefly luciferase reporter signal relative to plate median (fraction of plate median); higher = higher Wnt reporter signal; conditions: 5 µM; treatment time 24 h; reporter: 7TFP
Outline: as §1

SW480 [4] = assay: as above; conditions: 5 µM; treatment time 24 h; reporter: 7TFP
Outline: as §1

Row | Compound | cell viability (DLD1 [1]) | cell viability (HCT116) | cell viability (SW480 [2]) | TCF/Wnt firefly luciferase reporter signal (DLD1 [3]) | TCF/Wnt firefly luciferase reporter signal (SW480 [4])
1 | C=C(C)[C@@H]1CC=C(C(=O)O)CC1 | 1.055 ± 0.0071 | 1.04 ± 0.11 | 0.995 ± 0.035 | 1.11 ± 0.17 | 1.055 ± 0.0071
2 | O=C1NC(Cc2ccc(O)cc2)C(=O)N2CCCC12 (stereo not given) [Cyclo(tyrosylprolyl)] | 0.935 ± 0.0085 | 0.928 ± 0.023 | 0.9425 ± 0.0021 | 0.768 ± 0.15 | 0.959 ± 0.028
3 | NC[C@H]1O[C@H](O[C@H]2[C@H](O)[C@@H](O[C@H]3O[C@H](CO)[C@@H](O)[C@H](N)[C@H]3O)[C@H](N)C[C@@H]2N)[C@H](N)[C@@H](O)[C@@H]1O | 1.11 ± 0.028 | 0.997 ± 0.033 | 1.02 ± 0.052 | 1.03 ± 0.035 | 1.01 ± 0.021
4 | O=c1c2cc(O)c(O)cc2oc2cc(O)c([C@@H]3O[C@H](CO)[C@@H](O)[C@H](O)[C@H]3O)c(O)c12 | 1.09 ± 0.13 | 1.045 ± 0.0071 | 1.05 ± 0.035 | 0.988 ± 0.06 | 0.957 ± 0.061
5 | O=C(O)c1cccc(O)c1O | 1.01 ± 0.047 | 1.14 ± 0.035 | 1.02 ± 0.068 | 0.954 ± 0.034 | 0.947 ± 0.0085
6 | CN(C)CCC(c1ccc(Br)cc1)c1ccccn1 (stereo not given) | 0.931 ± 0.15 | 1.055 ± 0.0071 | 0.922 ± 0.061 | 1.11 ± 0.11 | 1.055 ± 0.0071
7 | CC(=O)Oc1cc2c(c(C)c1OC(C)=O)CC=C1[C@@]2(C)CC[C@@]2(C)C3C[C@](C)(C(=O)O)CC[C@]3(C)CC[C@]12C (stereo not given in full) | 0.903 ± 0.12 | 0.958 ± 0.16 | 0.953 ± 0.081 | 0.869 ± 0.064 | 0.898 ± 0.12
8 | CC(=O)Nc1cccc(O)c1 | 0.933 ± 0.17 | 1.1 ± 0.028 | 1.03 ± 0.021 | 0.949 ± 0.14 | 0.939 ± 0.13
9 | Nc1ccc(S(=O)(=O)Nc2cnc3ccccc3n2)cc1 | 0.996 ± 0.02 | 1.07 ± 0.028 | 1 ± 0.08 | 1.11 ± 0.085 | 1.045 ± 0.0071
